Assay results published in PubChem BioAssay (NCATS).
Inconclusive results are not listed. A call without a number means that no potency is given here. Unmarked numbers belong to inactive results. Activity calls are given as the source filed them. Calls come from the whole dose curve; as a rule, active = well fitted curve in the direction sought with a large enough effect; inconclusive = small, poorly fitted or top-dose-only effect, or another doubt; inactive = no such curve, though single readings can be large; an effect the other way counts as inactive or inconclusive.

Key:
[1] = SW1088 Cancer Cell Toxicity qHTS against the NCATS CANVASS Library (AID 1347350); note: nearly all actives have a fitted effect of over 75% in size
Outline: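 Per well, 1000 cells; exposure 72 h with compound at 11 final concentrations; readout CellTiter-Glo luminescence.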

[2] = HEK-293 Cancer Cell Toxicity qHTS against the NCATS CANVASS Library (AID 1347355); note: series mostly up to about 46 µM; nearly all actives have a fitted effect of over 65% in size
Outline: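 Toxicity was measured as CellTiter-Glo luminescence after 72 h exposure to an 11-point compound series. Compound was added to 1000 cells/well 4 h after seeding.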

[3] = HPAF-II 12hr Apoptosis Induction qHTS against the NCATS CANVASS Library (AID 1347358)
Outline: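 Caspase-3/7 activation by DEVD-substrate luminescence (Caspase-Glo 3/7, 15 min, room temperature) after a 12-hour compound exposure in 11 concentrations, of HPAF-II pancreatic cells seeded at 500/well in DMEM with 10% FBS.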

[4] = SDT Cancer Cell Toxicity qHTS against the NCATS CANVASS Library (AID 1347365); note: nearly all actives have a fitted effect of over 60% in size
Outline: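 Cytotoxicity taken from CellTiterGlo ATP luminescence after 72 hr at 37C, 5% CO2. Canine glioma line SDT, 500 cells/well, treated at 11 concentrations; bortezomib dose series as control.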

[5] = KB-3-1 Cancer Cell Toxicity qHTS against the NCATS CANVASS Library (AID 1347366); note: nearly all actives have a fitted effect of over 75% in size
Outline: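 CellTiter-Glo luminescence measured viability after 72 h at 37C. KB-3-1 cells were seeded at 500 per well in DMEM/10% FBS.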

[6] = G06 Cancer Cell Toxicity qHTS against the NCATS CANVASS Library (AID 1347368); note: nearly all actives have a fitted effect of over 60% in size
Outline: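 Viability measured by CellTiterGlo ATP luminescence after 72 hr at 37C, 5% CO2. Canine G06 glioma cells plated at 500/well. Compounds tested as 11-point qHTS titrations.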

[7] = qHTS for ATAD5 Antagonist screened against the NCATS CANVASS Library (AID 1347370);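 note: HEK293T cells carrying an ATAD5 luciferase reporter co-treated with 10 µM 5-fluorouridine; series mostly up to about 46 µM; nearly all actives have a fitted effect of over 65% in size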
Outline: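 Compounds (11-point) co-dosed with 10 µM 5-FUrd for 16 h at 37 °C onto HEK293T-ATAD5 luciferase reporter cells. Viability measured by CellTiter-Fluor fluorescence, then ATAD5 reporter signal by luminescence.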

[8] = target: Nuclear receptor subfamily 1 group I member 3 (Homo sapiens) (UniProt Q14994); experiment: qHTS for Constitutive Androstane Receptor (CAR) Antagonist screened against the NCATS CANVASS Library (AID 1347372);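 note: cells stimulated with 50 nM CITCO agonist so inhibition reflects antagonism; series mostly up to about 46 µM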
Sequence of Nuclear receptor subfamily 1 group I member 3 (Homo sapiens) (Q14994 whole entry, looked up): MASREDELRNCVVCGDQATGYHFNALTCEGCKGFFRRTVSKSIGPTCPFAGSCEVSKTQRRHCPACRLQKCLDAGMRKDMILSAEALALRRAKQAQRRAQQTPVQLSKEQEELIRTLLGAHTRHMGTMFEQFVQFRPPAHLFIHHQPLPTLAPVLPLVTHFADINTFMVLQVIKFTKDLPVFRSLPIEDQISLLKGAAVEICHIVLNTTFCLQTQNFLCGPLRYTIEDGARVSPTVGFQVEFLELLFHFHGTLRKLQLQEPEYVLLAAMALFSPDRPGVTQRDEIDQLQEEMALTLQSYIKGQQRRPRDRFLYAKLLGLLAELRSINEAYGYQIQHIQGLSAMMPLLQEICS
Outline: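 Antagonist mode: compound added alongside 50 nM CITCO to HepG2-hCAR-CYP2B6 reporter cells, 24hr at 37C. Viability by CellTiter-Fluor fluorescence, then CAR-driven luciferase by ONE-Glo luminescence.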

[9] = qHTS for Hypoxia signaling pathway (HIF-1) antagonists against the NCATS CANVASS Library (AID 1347374);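 note: HRE-bla ME-180 cells stimulated with cobalt chloride to stabilize HIF-1alpha; series mostly up to about 38 µM; nearly all actives have a fitted effect of over 60% in size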
Outline: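 Antagonism scored as loss of CoCl2-driven (60 uM stock added) HRE beta-lactamase signal, read by CCF4 FRET at 460/530 nm. Compounds were tested in an 11-point series on ME-180 reporter cells for 17 hrs at 37C, with parallel CellTiter-Glo cytotoxicity.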

[10] = 10-beta competent E. coli microbial cell viability qHTS against the NCATS CANVASS Library (AID 1347376); note: series mostly up to about 46 µM
Outline: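 Read-out: BacTiter-Glo ATP luminescence, taken 20 min after reagent addition. Beforehand, 10-beta competent E. coli at 0.2 OD had been incubated overnight at 37C with compounds at 11 concentrations.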

[11] = qHTS for H2AX Agonists against the NCATS CANVASS Library (AID 1347378)
Outline: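 Phospho-H2AX (S139) in CHO-K1 lysates measured by HTRF, reported as 665/615 nm emission ratio after 24 hr antibody incubation at room temperature. Cells were first treated with a compound series for 3 hr at 37C (0.76% DMSO final).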

[12] = Cytotoxicity qHTS for assessment of Hepg2 cells membrane integrity screened against the NCATS CANVASS Library (AID 1347387)
Outline: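 Membrane damage quantified as fluorescent LDH-release signal (ex 560, em 590 nm) in HepG2 cells treated 5 hr at 37C. qHTS format, 11 concentrations spanning 0.59 nM - 46 uM final, cells plated at 2000 per well the night before.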

[13] = qHTS for Activators of p53 Stress Response Pathway screened against the NCATS CANVASS Library (AID 1347388)
Outline: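 Beta-lactamase reporter driven by p53 response elements in HCT-116 cells, read as the 460 nm/530 nm emission ratio after CCF4 loading, following 16 h of exposure to an 11-point series. Cell viability was measured in the same wells by CellTiter-Glo luminescence.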

[14] = qHTS assay for small molecule disruptors of mitochondrial membrane potential screened against the NCATS CANVASS Library (AID 1347389); note: nearly all actives have a fitted effect of over 60% in size; note: potency is the fitted concentration of half-maximal effect
Outline: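 Mitochondrial membrane potential in HepG2: 1 h compound treatment (11-point concentration series), 30 min m-MPI dye at 37C, then dual fluorescence of J-aggregates (ex 540/em 590) and monomers (ex 490/em 535); lower red/green ratio indicates depolarization.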

[15] = Secretion counterscreen for inhibitors of the SERCaMP assay screened against the NCATS CANVASS Library (AID 1347390);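 note: light from luciferase secreted into medium read as a measure of general secretion; series mostly up to about 77 µM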
Outline: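 Counterscreen for secretory-pathway interference: after 4 h attachment, SH-SY5Y-GLuc cells were exposed 20 hours to compounds (final 0.001 - 77 uM), then coelenterazine added and GLuc luminescence recorded; Brefeldin A served as control.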

[16] = qHTS for activators of dead-cell proteases activity screened against the NCATS CANVASS Library (AID 1347392);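 note: luminescence from protease leaking out of membrane-damaged cells cleaving impermeant substrate; rising signal means more cytotoxicity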
Outline: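 Luminescent dead-cell protease readout (AAF-aminoluciferin, 15 min, room temperature) after 5 h compound treatment of HepG2 cells (2000/well, pre-attached 18 h). Eleven concentrations.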

[17] = qHTS for inhibitors of ER calcium dysfunction: SERCaMP assay screened against the NCATS CANVASS Library (AID 1347393);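 note: series mostly up to about 77 µM; lower secreted reporter signal means inhibitor of ER calcium depletion; nearly all actives have a fitted effect of over 40% in size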
Outline: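 Thapsigargin-induced ER calcium depletion drives GLuc-SERCaMP secretion from SH-SY5Y cells; compounds given 16 h beforehand were scored by lowered coelenterazine luminescence after 4 h challenge.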

[18] = Viability qHTS for inhibitors of the SERCaMP assay screened against the NCATS CANVASS Library (AID 1347400); note: series mostly up to about 92 µM; nearly all actives have a fitted effect of over 70% in size
Outline: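 CellTiter-Glo luminescence measured cytotoxicity after 48 h at 37C of compound treatment (11-point series). Cells were SH-SY5Y-GLuc SERCaMP MJH297 derivatives, seeded at 1000 per well 4 h beforehand.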

[19] = Redox Reaction Profiling qHTS: Assay Interference Panel against the NCATS CANVASS Library (AID 1347401); note: potency is the fitted concentration of half-maximal effect
Outline: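 Redox-cycling liability assessed as DTT-driven conversion of resazurin (5 uM, with 200 uM DTT, HEPES pH 7.3) to fluorescent resorufin. Fluorescence at 525/598 nm measured initially and after 15 min dark incubation.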

[20] = target: Nuclear receptor subfamily 1 group I member 3 (Homo sapiens) (UniProt Q14994); experiment: qHTS for Constitutive Androstane Receptor (CAR) Agonist screened against the NCATS CANVASS Library (AID 1347373);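 note: every well also contained 1.5 µM PK11195 alongside the test compound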
Outline: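 Agonist mode with 1.5uM PK11195 present: compounds for 24hr on HepG2-hCAR-CYP2B6 cells. CellTiter-Fluor fluorescence (ex 405, em 540 nm) gives viability; ONE-Glo luminescence reports CAR activation.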

Structure (SMILES)	Potency [1]	Potency [2]	Potency [3]	Potency [4]	Potency [5]	Potency [6]	Potency [7]	Potency [8]	Potency [9]	outcome [10]	Potency [11]	outcome [12]	Potency [13]	Potency [14]	Potency [15]	Potency [16]	Potency [17]	Potency [18]	Potency [19]	outcome [20]
CC1(C)[C@H](Br)CC[C@]23C[C@]4(C)C(=O)CC12C[C@H]34	inactive	inactive	inactive	inactive	inactive	inactive	inactive	inactive	inactive	inactive	inactive	inactive	inactive	inactive	inactive	inactive	inactive	inactive	inactive	
CCC1=C2CCCN3C(=O)O[C@H]([C@H]1OC(C)=O)[C@H]23	inactive	inactive	inactive	inactive	inactive	inactive	inactive	inactive	inactive	inactive	inactive	inactive	inactive	inactive	inactive	inactive	inactive	inactive	inactive	inactive
O=C(O)[C@@]12COC3(O)C1CCN1CC[C@H]3[C@@H]1c1c2[nH]c2ccccc12	inactive	inactive	inactive		inactive	inactive	inactive	inactive	inactive	inactive	inactive	inactive	inactive	inactive	inactive	inactive		inactive	21.5 µM (active)	inactive
COc1cc(O)c2c3c(c(O)cc(C)c13)C(=O)OC2	inactive	inactive	inactive	inactive	inactive	inactive	inactive	inactive	inactive	inactive	inactive	inactive	inactive	18.6 µM (active)	inactive	inactive		inactive	21.5 µM (active)	inactive
C=C1C[C@@]23C=CC(=O)[C@@](C)(CCCC(C)C(=O)O)[C@@H]2C[C@@H]1CC3 (some centres undefined)		inactive	inactive	inactive	inactive		inactive	inactive	inactive	inactive	inactive	inactive	inactive	inactive	inactive	inactive	inactive	inactive	inactive	inactive
